The results in this text go back to the supplement of paper PMC5662767.

This assay concerns Drosophila S2 cl14 SmoIP sensor cells. In words: normalized SmoIP GFP fluorescence (untreated unstimulated = 0%, untreated Hh-stimulated = 100%); higher = more Smo activation sensor fluorescence. The note with it: compound concentration: 2 uM, 24 h.
[1] abbreviates: stimulation: Hh conditioned medium (+Hh).
Where [2] appears, read: stimulation: mock conditioned medium (-Hh).

Structures are written as SMILES. Counter-ions that a name gives are not always drawn.
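Note: flow cytometry read-out as median GFP intensity of gated cells, compounds added 30 min before Hh-conditioned or mock medium, mock-treated cells serving as unstimulated baseline.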

For the compound `O=C(O)c1cc2cccc([N+](=O)[O-])c2[nH]1`, the “normalized SmoIP GFP fluorescence” value was determined as 136% under setting [1] and 24.3% under setting [2].
With `COc1ccc([C@@H]2CC(=O)c3c(O)cc(O)cc3O2)cc1O` [Hesperetin], the “normalized SmoIP GFP fluorescence” value reads like this: under setting [1], 111%; under setting [2], -18.9%.
For the compound `Cn1cc(-c2cnn3c(N)c(Br)c([C@@H]4CCCNC4)nc23)cn1`, the “normalized SmoIP GFP fluorescence” value was 185% under setting [1] and 5.65% under setting [2].
For `CC(COc1ccccc1)N(CCCl)Cc1ccccc1` (stereo not given) [Phenoxybenzamine-hydrochloride], in that order: 148% and -12.4%.
In the same order, the values of `CC(C)CCN1c2nc(Nc3cc(F)c(O)c(F)c3)ncc2N(C)C(=O)C1C` (stereo not given) are 144% and 1.61%.
As for `Cc1ccc([C@@H]2O[C@H](CO)[C@@H](O)[C@H](O)[C@H]2O)cc1Cc1ccc(-c2ccc(F)cc2)s1` [canagliflozin], the “normalized SmoIP GFP fluorescence” value is 123% under setting [1] and -10.2% under setting [2].
Consider `Nc1nnc(-c2cccc(Cl)c2Cl)c(N)n1` [lamotrigine], for which the “normalized SmoIP GFP fluorescence” value is, setting by setting: under setting [1], 101%; under setting [2], -3.5%.
As to `CCOc1cc([C@@H](CS(C)(=O)=O)N2C(=O)c3cccc(NC(C)=O)c3C2=O)ccc1OC`, the “normalized SmoIP GFP fluorescence” value was 142% under setting [1] and -14.5% under setting [2].
Take `O=c1sn(-c2cccc3ccccc23)c(=O)n1Cc1ccccc1` [tideglusib]: the “normalized SmoIP GFP fluorescence” value under setting [1] was 101% and the “normalized SmoIP GFP fluorescence” value under setting [2] is -0.264%.
For the compound `N[C@H]1C[C@@H]1c1ccc(-c2cccc(O)c2)cc1`, the “normalized SmoIP GFP fluorescence” value is, setting by setting: under setting [1], 102%; under setting [2], -4.81%.
In the same order, the values of `OC[C@@H](O)CN1CCN(c2ccccc2)CC1` [levodropropizine] are 94.5% and -2.93%.
Turning to `C/C(=C\C(=O)Nc1ccccc1C(=O)O)c1ccc2ccccc2c1`, the “normalized SmoIP GFP fluorescence” value under setting [1] amounted to 109% and the “normalized SmoIP GFP fluorescence” value under setting [2] is -2.42%.
As for `Cc1cc(C)c2c(c1)[C@@H](N(Cc1cc(C(F)(F)F)cc(C(F)(F)F)c1)c1nnn(C)n1)CCCN2CC1CCC(C(=O)O)CC1` (stereo not given in full), the “normalized SmoIP GFP fluorescence” value under setting [1] turned out to be 105% and the “normalized SmoIP GFP fluorescence” value under setting [2] is -5.15%.
Consider `Cc1cccc(Nc2ccccc2C(=O)O)c1C` [mefenamic-acid], for which the “normalized SmoIP GFP fluorescence” value was 111% under setting [1] and -1.23% under setting [2].
Turning to `C=CC(=O)Nc1cccc(Nc2nc(Nc3ccc(Oc4ccnc(C(=O)NC)c4)cc3)ncc2F)c1`, the “normalized SmoIP GFP fluorescence” value reads like this: under setting [1], 116%; under setting [2], -1.23%.
In the same order, the values of `Cc1cc(C(C)(C)C)c(O)c(C)c1CC1=NCCN1` [Oxymetazoline-hydrochloride] are 95.8% and -3.5%.
For the compound `O=C1Nc2ccccc2/C1=C1/Nc2ccccc2C1=O` [Indirubin], the “normalized SmoIP GFP fluorescence” value is, setting by setting: under setting [1], 127%; under setting [2], -11.4%.
Consider `C/C(=N\NC(=S)N1CCC1)c1ccccn1`, for which the “normalized SmoIP GFP fluorescence” value amounted to 207% under setting [1] and 30.1% under setting [2].
With `COC(=O)C1=C(C)NC(C)=C(C(=O)OC(C)C)C1c1cccc2nonc12` (stereo not given) [Isradipine(Dynacirc)], the “normalized SmoIP GFP fluorescence” value reads like this: under setting [1], 112%; under setting [2], 3.72%.
In the same order, the values of `COC(=O)C1=C(C)NC(C)=C(C(=O)OC2CCCN(Cc3ccccc3)C2)C1c1cccc([N+](=O)[O-])c1` (stereo not given) [benidipine-hydrochloride] are 89.9% and -3.9%.
For the compound `CCCCc1nc(Cl)c(CO)n1Cc1ccc(-c2ccccc2-c2nnn[nH]2)cc1` [losartan-potassium], the “normalized SmoIP GFP fluorescence” value is 90.8% under setting [1] and -1.56% under setting [2].
`COc1ccc2cc(CCC(C)=O)ccc2c1` [nabumetone]: the “normalized SmoIP GFP fluorescence” value by setting is: under setting [1], 103%; under setting [2], -2.2%.
For `CCN(CC)CC#CCOC(=O)C(O)(c1ccccc1)C1CCCCC1` (stereo not given) [oxybutynin-chloride], the “normalized SmoIP GFP fluorescence” value runs as follows: under setting [1], 108%; under setting [2], -1.12%.
Consider `COc1cc2nc(N3CCCN(C)CC3)nc(NC3CCN(Cc4ccccc4)CC3)c2cc1OC`, for which the “normalized SmoIP GFP fluorescence” value under setting [1] turned out to be 109% and the “normalized SmoIP GFP fluorescence” value under setting [2] is 1.61%.
For the compound `Cc1cc(Nc2ccc(NC(=O)c3ccc(Nc4ccnc5ccccc45)cc3)cc2)nc(N)n1`, the “normalized SmoIP GFP fluorescence” value is 108% under setting [1] and -3.5% under setting [2].
In the same order, the values of `Cc1cc(O)c2c(c1)C(=O)c1cccc(O)c1C2=O` [Chrysophanic-acid-Chrysophanol] are 133% and -7.42%.
Regarding `O=c1cc(-c2ccc(O)cc2)oc2cc(O)cc(O)c12` [Apigenin], the “normalized SmoIP GFP fluorescence” value under setting [1] worked out at 140% and the “normalized SmoIP GFP fluorescence” value under setting [2] is -2.19%.
Turning to `CN(C)CCC=C1c2ccccc2CCc2ccccc21` [amitriptyline-hydrochloride], the “normalized SmoIP GFP fluorescence” value runs as follows: under setting [1], 104%; under setting [2], -3.27%.
As for `CC(C)(C)NS(=O)(=O)c1cncc(-c2cc(F)c3nc(N)nn3c2)c1`, the “normalized SmoIP GFP fluorescence” value was 104% under setting [1] and -4.47% under setting [2].
Consider `Cc1c(Cl)cccc1Nc1ccccc1C(=O)O` [tolfenamic-acid], for which the “normalized SmoIP GFP fluorescence” value is 88.3% under setting [1] and -15.3% under setting [2].
Turning to `Nc1nc(N)c(N=O)c(OCC2CCCCC2)n1`, the “normalized SmoIP GFP fluorescence” value turned out to be 139% under setting [1] and 12.5% under setting [2].
In the case of `CC1(C)CCC2=C(O1)c1ccccc1C(=O)C2=O` [beta-lapachone], the “normalized SmoIP GFP fluorescence” value by setting is: under setting [1], 113%; under setting [2], -0.264%.
As to `CC(=O)Oc1ccccc1C(=O)O` [aspirin-acetylsalicylic-acid], the “normalized SmoIP GFP fluorescence” value is 101% under setting [1] and -6.51% under setting [2].
Take `CN1CCC(=C2c3ccccc3CC(=O)c3sccc32)CC1` [ketotifen-fumarate-zaditor]: the “normalized SmoIP GFP fluorescence” value by setting is: under setting [1], 118%; under setting [2], -13.9%.
For `C=C(C)[C@@H]1CC[C@]2(C(=O)O)CC[C@]3(C)[C@H](CC[C@@H]4[C@@]5(C)CC[C@H](O)C(C)(C)[C@@H]5CC[C@]43C)[C@@H]12` [betulinic-acid], in that order: 97% and -2.93%.
